Bioassay records from PubChem BioAssay.
An excerpt weighted towards active compounds, which were near 2.8% of everything screened.
PAFAH1B2 FP inh = PAFAH1B2 (human) inhibition. recombinant PAFAH1B2, FP-rhodamine activity probe, fluorescence polarization. inhibition, % at 3.39 µM. 340,000 compounds, 1.2% hits;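 active means inhibition above the mean of all tested compounds plus 3 SD, cut at about 24% in these data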;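 further: 0% = enzyme with DMSO and 100% = wells lacking PAFAH1B2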
Target sequence (P68402 whole entry, looked up): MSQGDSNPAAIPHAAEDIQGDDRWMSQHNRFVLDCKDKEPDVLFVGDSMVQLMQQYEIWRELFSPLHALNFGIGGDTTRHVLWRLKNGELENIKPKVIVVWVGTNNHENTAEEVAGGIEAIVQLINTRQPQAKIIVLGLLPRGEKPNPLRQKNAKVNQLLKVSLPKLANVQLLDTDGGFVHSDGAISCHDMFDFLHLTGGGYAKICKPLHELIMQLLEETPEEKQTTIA
pPAFAH FP inh = pPAFAH (human) enzyme inhibition | 330,000 compounds, 1.5% hits | recombinant pPAFAH, FP-rhodamine probe fluorescence polarization | inhibition, % at 3.39 µM | Q13093;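 active means inhibition above the mean inhibition across the screen plus 3 SD, cut at about 25% in these data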;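 further: inhibitors block binding of the rhodamine activity-based probe so polarization drops; 0% = enzyme with DMSO and 100% = wells lacking pPAFAH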
DAGLB inh = blocks human DAGLB lipase activity. Q8NCG7. HEK293T DAGLB membrane lysate, EnzChek fluorogenic substrate. 340,000 compounds, 0.059% hits. AID 504411. inhibition, % at 5.17 µM; in the data active means inhibition above about 34%;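 further: 0% = enzyme with vehicle and 100% = wells lacking enzyme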
HTRA1 inh = blocks human HTRA1 serine peptidase; AID 504803; recombinant HTRA1, FP-rhodamine activity-based probe, fluorescence polarization; 340,000 compounds, 0.5% hits; inhibition, % at 5.96 µM; in the data active means inhibition above about 36%;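 further: 0% = enzyme with DMSO and 100% = wells lacking enzyme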
PAFAH1B3 inh = inhibitors of human PAFAH1B3 | Q15102 | recombinant PAFAH1B3, FP-rhodamine probe, fluorescence polarization | inhibition, % at 3.39 µM | 340,000 compounds, 0.28% hits;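 active means inhibition above the screen-wide average of all tested compounds plus 3 SD, cut at about 25% in these data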;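 further: 0% = enzyme with DMSO only and 100% = wells lacking PAFAH1B3 protein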
Target sequence (Q15102 whole entry, looked up): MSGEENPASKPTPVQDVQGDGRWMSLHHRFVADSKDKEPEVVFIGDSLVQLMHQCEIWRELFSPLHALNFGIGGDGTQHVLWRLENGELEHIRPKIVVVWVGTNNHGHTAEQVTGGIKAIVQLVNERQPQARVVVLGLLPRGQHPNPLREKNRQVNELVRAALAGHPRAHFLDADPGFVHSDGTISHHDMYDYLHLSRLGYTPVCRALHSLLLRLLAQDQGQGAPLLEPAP
PAFAH2 FP inh = PAFAH2 (human) inhibition | Q99487 | recombinant PAFAH2, FP-rhodamine activity probe, fluorescence polarization | inhibition, % at 3.39 µM | 340,000 compounds, 0.99% hits | AID 492956;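 active means inhibition above the mean over all tested compounds plus 3 SD, cut at about 30% in these data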;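 further: inhibitors block probe labeling of enzyme so polarization drops; 0% = enzyme with DMSO and 100% = wells lacking PAFAH2 protein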
PAFAH2 FP conf = confirmation of human PAFAH2 inhibitors; shares compounds with PAFAH2 FP inh; recombinant PAFAH2, FP-rhodamine activity probe, fluorescence polarization; inhibition, % at 3.39 µM; 2,300 compounds, 65% hits;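 active means mean inhibition over three repeats above a set limit taken from the earlier primary screen, cut at about 30% in these data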;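 further: inhibitor blocks binding of rhodamine activity probe so polarization falls; 0% = enzyme with DMSO and 100% = wells lacking PAFAH2 protein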
An asterisk follows results filed as active; nt = not tested or not shown.

SMILES	PAFAH1B2 FP inh	pPAFAH FP inh	DAGLB inh	HTRA1 inh	PAFAH1B3 inh	PAFAH2 FP inh	PAFAH2 FP conf
O=C(COC(=O)c1ccc(F)cc1F)Nc1cc(S(=O)(=O)N2CCOCC2)ccc1Cl	3	nt	-2	-4	11	34*	20
CC(=O)Oc1ccc2nc(/C=C/c3ccccc3)oc(=O)c2c1	2	0	4	-4	5	76*	71*
Cc1c(C(=O)N/N=C/c2cccnc2)sc(N)c1C#N	-2	nt	3	0	8	-2	nt
CSc1nc(C)cc(OCNC(=O)c2cccs2)n1	1	5	2	-3	10	54*	51*
COc1ccc(NC(=O)COC(=O)CC2CCCCC2)cc1	-2	7	-3	0	0	48*	42*
O=[N+]([O-])/C=C\c1ccc(N2CCCC2)c(F)c1	-1	nt	-2	2	-4	-1	nt
CCN(CC)S(=O)(=O)c1ccc2c(c1)nc(CCC(=O)OCC(=O)Nc1c(F)cccc1F)n2C	9	9	-1	1	-5	49*	46*
C#CCOc1coc(COC(=O)c2ccccc2)cc1=O	4	0	2	-6	8	50*	30*
Cc1nc(C)c(C(=O)OCC(=O)NCCc2ccc(F)cc2)s1	5	nt	-2	-6	-1	31*	23
CN(C)S(=O)(=O)n1cnc([C@@H]2[C@H]3C(=O)OC[C@@H]3C[C@@]23N=CN(Cc2ccccc2)C3=O)c1	7	2	1	-5	8	40*	34*
CN(C)c1ccc(C(=O)OCC(=O)Nc2ccc(N3CCOCC3)cc2)cc1	2	4	1	-4	10	49*	35*
O=C(COC(=O)c1cccc(S(=O)(=O)N2CCOCC2)c1)Nc1ccc2c(c1)OCO2	2	12	-2	-3	6	66*	38*
C[C@@H]1CN([C@H](C)CO)C(=O)c2cc(NC(=O)Nc3ccc(F)cc3)ccc2O[C@@H](C)CCCCO[C@H]1CN(C)S(=O)(=O)c1cccs1	nt	nt	0	-46	nt	nt	nt
Cc1cccc(NC(=O)COC(=O)c2ccccc2SCC(=O)N2CCCC2)c1	1	5	-1	-11	-2	88*	74*
CC1=NN2C(=N)/C(=C\c3ccc(SCc4ccccc4)o3)C(=O)N=C2S1	19	14	2	-1	4	32*	33*
CCOC(=O)c1ccc(-n2c(CCC(=O)O)ccc2-c2cccs2)cc1	-4	8	4	-11	5	4	nt
COc1cccc2sc(Nc3nnc(-c4ccc(F)cc4)o3)nc12	11	18	9	9	15	65*	20
CCN(CC)S(=O)(=O)c1ccc(O)c(NC(=O)CN2CCc3ccccc3C2)c1	-1	7	2	2	-3	56*	56*
Cc1ccc(N=C(NOC(=O)c2ccccc2)c2nonc2N)c(C)c1	-1	5	-3	16	-7	68*	67*
CC(CCc1ccccc1)NC(=O)COC(=O)c1cccc(N(C)C)c1 (stereo not given)	1	22	-1	-10	-1	58*	36*
O=c1oc(-c2ccccc2)nc2ccsc12	-4	1	0	-15	4	44*	30*
COc1ccc(C2CCc3cc4c(cc3C2=NO)OCO4)cc1OC (stereo not given)	nt	nt	-8	1	nt	nt	nt
Cc1ccc(S(=O)(=O)N/N=C/c2c(F)cccc2Cl)cc1	-1	-5	0	2	3	8	nt
COc1ccc(S(=O)(=O)N2CCCCC2)cc1NC(=O)CCCNC(=O)c1ccc(Cl)cc1	1	2	-1	-10	-1	4	nt
O=C(OCc1nnc(-c2ccccc2)o1)c1ccc(CO)cc1	0	2	-2	-2	8	55*	56*
SMILES	PAFAH1B2 FP inh	pPAFAH FP inh	DAGLB inh	HTRA1 inh	PAFAH1B3 inh	PAFAH2 FP inh	PAFAH2 FP conf
Cc1cccc(NC(=S)NCCc2ccccc2)c1C	5	-2	-3	-7	5	-4	nt
CCN(CC)S(=O)(=O)c1ccc(OCC(=O)NC(=O)c2ccccc2OC)c([N+](=O)[O-])c1	5	7	1	-2	2	2	nt
CC1CCCCC1NC(=O)CCC(=O)N1CCOc2ccc(Cl)cc21 (stereo not given)	1	6	0	1	-5	12	nt
CN(C)c1ccc(C(=O)OCc2ccc(Br)cc2)cc1	12	10	-20	-11	-2	34*	35*
CCCSc1sc(C(=O)OC)c(-c2cccs2)c1C#N	nt	1	nt	nt	nt	nt	nt
CC(NC(=O)COC(=O)c1ccc(N2CCCC2=O)cc1)c1ccc(F)cc1 (stereo not given)	3	4	-1	2	4	78*	68*
CSc1nc2[nH]c(=O)n(O)c(=O)c2n1Cc1ccccc1	13	nt	22	23	-6	37*	8
COc1ccc(C(=O)OCC(=O)NC2CC2)cc1[N+](=O)[O-]	5	11	0	0	12	31*	24
O=c1c(Cc2ccc(F)cc2)c(O)ccn1CCc1ccccn1	1	4	-1	3	8	-1	nt
Cc1[nH]c2ccccc2c1CC#N	-3	8	-5	2	-2	0	nt
CC(=O)OCC1=C(C(=O)O)N2C(=O)[C@@H](NC(=O)Cc3cccs3)[C@H]2SC1	5	16	0	-5	5	39*	24
CC(C)(C)c1ccc(/C=C2\Oc3cc(O)ccc3C2=O)cc1	11	16	-4	-26	5	47*	36*
CCC1=NN(C(=O)c2ccc(Cl)cc2)C(O)(c2ccc(C)cc2)C1 (stereo not given)	-1	nt	1	10	12	-3	nt
COc1ccc(C(=O)OCC(=O)Nc2ccc(N3CCOCC3)cc2)cc1	-1	8	1	2	0	17	nt
COc1cc(C(C)=O)ccc1OCC(=O)N(CCC1=CCCCC1)c1c(N)n(Cc2ccccc2)c(=O)[nH]c1=O	-5	7	4	-9	5	-5	nt
COc1ccc(CCNC(=O)COC(=O)c2ccc(N3CCCC3=O)cc2)cc1	8	2	2	6	3	56*	40*
CN(C)S(=O)(=O)c1cccc(COC(=O)Cc2c(F)cccc2Cl)c1	5	0	-7	4	12	3	nt
NC(=O)Nc1ccc(C(=O)OCC(=O)N2CCc3ccccc3C2)cc1	0	-2	3	-1	-5	54*	47*
O=C(COC(=O)c1ccc(Cl)c(S(=O)(=O)N2CCCC2)c1)NC1CCCCC1	3	11	-5	5	9	36*	16
Nc1nc(CSC(=S)N2CCCCC2)nc(Nc2ccccc2)n1	1	0	-1	-29	1	20	nt
C=CCn1c(SCC(=O)N(C)C2CCCCC2)nnc1C1CC1	5	0	2	7	7	34*	25
